Source: PubChem (Broad Institute)
C diff HTS: inhibitors of Clostridium difficile growth; AID 1259249; growth activity, negative = inhibition, % at 16 µg/mL (by protocol); 0.25% of 86,000 active; Clostridium difficile clinical isolate growth, OD600, 24 h; hits give low values;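 active means mean growth activity at or below -80% and every replicate also at or below -80%; inconclusive means mean at or below -80% but some replicate above -80%; inactive means mean growth activity above -80%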;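 further: 0% = DMSO wells and -100% = levofloxacin 16 µg/mL wells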
T cruzi growth-1: T. cruzi proliferation inhibition. inhibition, % at 8.34 µM. T. cruzi beta-gal in NIH3T3, GalScreen luminescence, 90 h. 5.9% of 77,000 active;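 active means mean inhibition above about 93%, with at least 55% of replicates each passing it, limit read from the data, passing the limit was not always enough; inconclusive means only one of those two conditions holds; inactive means neither condition holds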
Pf Dd2 inh: blocks growth of Plasmodium falciparum Dd2 parasites; P. falciparum Dd2 growth, SYBR Green, 72 h; hits give low values; activity change, % at 10 µM; 2.3% of 94,000 active; AID 1159554; in the data active means activity change below about -80%; inconclusive means no clear call, values can overlap the other calls
T cruzi growth-2: inhibitors of T. cruzi proliferation. shares compounds with T cruzi growth-1. T. cruzi beta-gal in NIH3T3, GalScreen luminescence, 90 h. inhibition, % at 8.35 µM. 72% of 5,600 active. AID 651739;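 active means mean replicate inhibition above about 95% and at least 55% of replicates individually reaching it, limit read from the data; inconclusive means only one of the two criteria is met; inactive means neither criterion is met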
T cruzi growth-3: inhibitors of T. cruzi proliferation. shares compounds with T cruzi growth-1. T. cruzi beta-gal in NIH3T3, GalScreen luminescence, 90 h. inhibition, % at 2.09 µM. 21% of 5,600 active. AID 651740;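 active means mean inhibition above about 95%, with at least 55% of replicates also reaching it, limit read from the data; inconclusive means meets just one of the two conditions; inactive means meets neither condition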;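 further: plate controls were neutral control median for no effect and positive control median for full effect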
3T3 cytotox: NIH/3T3 (mouse) viability loss; 14% of 5,600 active; AID 651742; shares compounds with T cruzi growth-1; cytotoxicity (signal decrease), % at 8.35 µM; NIH/3T3 viability, CellTiter-Glo ATP luminescence, 90 h;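 active means mean signal decrease across replicates above about 35% based on untreated-well scatter, with enough replicates individually passing, limit read from the data; inconclusive means no rule stated though some were filed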;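 further: 0% = median of neutral control wells and 100% = median of positive control wells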
NIH3T3 tox 2: cytotoxicity in mouse NIH/3T3 fibroblasts; NIH/3T3 viability, CellTiter-Glo ATP luminescence, 90 h; inhibition, % at 24.9 µM; 56% of 5,600 active; AID 651744; shares compounds with T cruzi growth-1;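 active means mean loss of cell viability signal at or above a set limit, and enough replicates individually reaching it; inconclusive means meets only the mean limit or only the replicate share; inactive means meets neither condition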;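 further: 0% = median of neutral control wells and 100% = median of positive control wells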
* hit, by the source's call; u = inconclusive; x = no result shown. Only some compounds are listed: those with a hit (about 6.7% of all), similar ones and a draw of the others.

SMILES | C diff HTS | T cruzi growth-1 | Pf Dd2 inh | T cruzi growth-2 | T cruzi growth-3 | 3T3 cytotox | NIH3T3 tox 2
CN(C)C(=O)c1ccc(-c2ccc(C3[C@H]4CNC[C@@H]3N4C(=O)Nc3cccc(Cl)c3)cc2)cc1 (stereo partly specified) | -3 | x | 37 | x | x | x | x
CO[C@@H]1CN(C)C(=O)c2cc(NC(=O)c3ccccc3F)ccc2OC[C@H](C)N(C(C)=O)C[C@H]1C | x | 54 | -16 | x | x | x | x
C[C@H]1CN([C@@H](C)CO)C(=O)Cc2cc(NC(=O)Cc3ccccc3)ccc2O[C@H]1CN(C)Cc1ccncc1 | 2 | x | 2 | x | x | x | x
COc1ccc(NC(=O)N(C)C[C@@H]2Oc3cc(C#CCN(C)C)ccc3S(=O)(=O)N([C@@H](C)CO)C[C@@H]2C)cc1 | 2 | 59 | -4 | x | x | x | x
N#C[C@H]1[C@H](c2ccc(-c3cncnc3)cc2)[C@@H](CO)N1C(=O)C1CCC1 | -4 | 86 | -1 | x | x | x | x
CN(C)CC(=O)N1[C@H](C#N)[C@@H](c2ccc(C#CC3CCCC3)cc2)[C@@H]1CO | -3 | u | 4 | 85 | 22 | 3 | 105*
O=S(=O)(N[C@H]1CC[C@@H](CCn2cc(-c3ccccc3F)nn2)O[C@H]1CO)c1ccc(Cl)cc1 | -7 | 56 | -61 | x | x | x | x
OC[C@@H]1[C@H](c2ccc(/C=C/c3ccccc3)cc2)[C@@H]2CN(Cc3cccnc3)CCCCN12 | 20 | 105* | -47 | 111* | 88 | 41* | 103*
O=S(=O)(c1ccccc1F)N1CCCCN2[C@@H](CO)[C@@H](c3ccc(-c4ccncc4)cc3)[C@@H]2C1 | -7 | u | -12 | 107* | 35 | 30 | 27*
COC(=O)C[C@H]1CC[C@H]2[C@@H](COC[C@@H](O)CN2S(=O)(=O)c2ccc(F)cc2)O1 | -4 | 40 | 14 | x | x | x | x
C[C@@H]1CCCCO[C@H](CN(C)Cc2ccc(C(F)(F)F)cc2)[C@@H](C)CN([C@H](C)CO)C(=O)c2cc(N(C)C)ccc2O1 | 15 | u | -31 | 112* | 16 | 25 | u
C[C@@H]1CCCCO[C@@H](CN(C)C(=O)Nc2ccc(C(F)(F)F)cc2)[C@H](C)CN([C@@H](C)CO)C(=O)c2cc(NC(=O)Nc3ccc(C(F)(F)F)cc3)ccc2O1 | 18 | 116* | 8 | 99* | 113* | -17 | -25
COc1ccc(S(=O)(=O)Nc2ccc3c(c2)C(=O)N([C@@H](C)CO)C[C@@H](C)[C@H](CN(C)Cc2ccc(C(F)(F)F)cc2)O3)cc1 | 3 | 84 | -21 | x | x | x | x
C[C@@H]1CCCCO[C@@H](CN(C)CC2CCCCC2)[C@@H](C)CN([C@@H](C)CO)C(=O)c2cc(NC(=O)Nc3ccccc3)ccc2O1 | 8 | 125* | -69 | 104* | 92 | 23 | 103*
C[C@@H]1CN([C@H](C)CO)C(=O)c2cc(NC(=O)Nc3ccccc3)ccc2O[C@@H](C)CCCCO[C@@H]1CN(C)S(=O)(=O)c1ccccc1 | x | 7 | -64 | x | x | x | x
O=C(C[C@H]1CC[C@@H]2[C@H](COC[C@@H](O)CN2S(=O)(=O)c2ccccc2)O1)Nc1ccc(-c2ccccc2)cc1 | x | 69 | -26 | x | x | x | x
O=C(NC1CCCCC1)[C@@H]1[C@@H](CO)[C@@H]2Cn3c(ccc(-c4ccccc4)c3=O)[C@H]1N2 | 2 | x | 41 | x | x | x | x
CCc1cnc(N2[C@@H](C#N)[C@@H](c3ccccc3)[C@@H]2CO)s1 | -7 | -3 | 15 | x | x | x | x
C[C@@H]1CN([C@H](C)CO)C(=O)c2cc(NC(=O)Nc3cccc4ccccc34)ccc2O[C@H]1CN(C)Cc1ccc(C(F)(F)F)cc1 | -5 | 106* | 9 | 105* | 59 | 20 | u
C[C@@H]1CN([C@@H](C)CO)C(=O)c2cc(C#CCN(C)C)cnc2O[C@H]1CN(C)Cc1ccc(C(=O)O)cc1 | -1 | -34 | 5 | x | x | x | x
